Laboratory results reported in PubChem BioAssay (NCATS).
Inconclusive results are not listed. Entries that show only a call come without a potency. Calls of active or inactive are those of the source. The call rests on the fitted dose curve; in most records, active means well fitted inhibition curve with a large enough effect; inconclusive means small, poorly fitted or top-dose-only effect; inactive means flat fitted curve, though single readings scatter.

Each compound was assayed against Calcium and integrin-binding protein 1 (Homo sapiens) (UniProt Q99828) (assay: Primary qHTS for Identification of Calcium Integrin Binding Protein 1 (CIB1) Competitor (AID 1508620;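 further: GST tagged CIB1 binding a fluorescein labelled alphaIIb integrin peptide tracer; top concentration of the series differs between compounds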)). Conditions: CIB1-GST / FITC-alphaIIb peptide fluorescence polarization; series mostly up to 57.7 µM.
Sequence of Calcium and integrin-binding protein 1 (Homo sapiens) (Q99828 whole entry, looked up): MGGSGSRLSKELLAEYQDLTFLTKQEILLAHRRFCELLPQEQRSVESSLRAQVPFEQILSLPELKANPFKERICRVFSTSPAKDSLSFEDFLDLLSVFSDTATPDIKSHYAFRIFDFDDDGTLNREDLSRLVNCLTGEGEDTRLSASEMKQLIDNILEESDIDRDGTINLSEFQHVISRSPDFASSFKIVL
Method in brief: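 Fluorescence polarization competition: CIB1-GST (1 uM final) preincubated with compound 15 min at room temperature, then FITC-labeled alphaIIb peptide (100 nM final) added for another 15 min. Polarization read at Ex 480/Em 540.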

Structure (SMILES) | Potency
COc1nc(C)cnc1NS(=O)(=O)c1cccnc1-c1ccc(-c2nnco2)cc1 | inactive
O=S(=O)(NCCNCC=Cc1ccc(Br)cc1)c1cccc2cnccc12 | inactive
COc1cc2nc(-c3cc(F)ccc3O)nc(N[C@@H]3CNC[C@@H]3C(C)(C)O)c2cc1OC | inactive
